Key:
Experiment in all cases: PBM binding z-score (relative to random genomic background probes); higher = stronger binding; sequences stand for … in GC…GCGATTGACAGCGTAGAATGAAGG
[1] = test system: FXR:RXRa (NR concentration 270 nM, RXRa partner concentration 90 nM)
Procedure, shortened: (§1)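 Scanned fluorescence from custom Agilent 4×180K protein-binding microarrays was regression-normalized. Binding z-scores use random background probes as reference. Ligand-free nuclear receptor dimers were incubated on the arrays for 1 h and detected with antibodies against each partner (one per run).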

[2] = test system: LXRa:RXRa (NR concentration 270 nM, RXRa partner concentration 90 nM)
Procedure, shortened: as §1

[3] = test system: LXRa homodimer (NR concentration 270 nM)
Procedure, shortened: as §1

[4] = test system: LXRb:RXRa (NR concentration 270 nM, RXRa partner concentration 90 nM)
Procedure, shortened: as §1

[5] = test system: LXRb homodimer (NR concentration 270 nM)
Procedure, shortened: as §1

[6] = test system: PPARa:RXRa (NR concentration 270 nM, RXRa partner concentration 90 nM)
Procedure, shortened: as §1

[7] = test system: PPARg:RXRa (NR concentration 180 nM, RXRa partner concentration 90 nM)
Procedure, shortened: as §1

[8] = test system: PPARg:RXRa 270nM:90nM, anti-RXR (NR concentration 270 nM, RXRa partner concentration 90 nM)
Procedure, shortened: as §1

[9] = test system: PPARg:RXRa 30nM:10nM, anti-RXR (NR concentration 30 nM, RXRa partner concentration 10 nM)
Procedure, shortened: as §1

[10] = test system: PPARg:RXRa 90nM:30nM, anti-RXR (NR concentration 90 nM, RXRa partner concentration 30 nM)
Procedure, shortened: as §1

Sequence	PBM binding z-score [1]	PBM binding z-score [2]	PBM binding z-score [3]	PBM binding z-score [4]	PBM binding z-score [5]	PBM binding z-score [6]	PBM binding z-score [7]	PBM binding z-score [8]	PBM binding z-score [9]	PBM binding z-score [10]
ATCTCTAGCTAAAGATAGTTCAGTGAATGCAAAT	-0.338	-0.141	0.164	0.199	0.452	0.345	0.318	-0.271	-0.0381	-0.201
TCTATTAATTGAAGGGCAACCGACGAGTCCGTTT	0.489	1	1.77	0.808	0.497	1.16	0.0188	1.99	3.93	2.74
TCTAGCAGGCCAGAGGGTCACTCATGAGGTACGG	0.745	0.822	-0.462	0.852	-1.1	2.2	1.64	2.87	2.19	2.63
TAGCCTAGGTCATCCAGGGGCCAGTATAGAAAGC	4.4	3.37	0.176	2.82	0.318	3.66	2.57	2.47	0.738	1.52
CCGACTGGGGCACGGTTACCATAACGCACAGCCA	-0.15	-0.079	-0.346	-0.211	-0.878	0.346	1.8	0.982	-0.228	0.391
TCGAGTAGGTTATTCGGGGCATTCAGCCAACATA	1.16	1.05	0.0577	1.51	-0.7	1.69	0.35	1.19	1.13	1.07
CCGACTAGGGCAAGGTTACCATAACGCACAGCCA	0.299	0.666	-0.117	0.701	-1.03	1.93	3.55	3.99	1.61	3.28
CGTTACGGGTCAAGGTTATAGCACGGGTGGTACG	5.94	3.83	0.0546	3.09	-0.0956	5.35	4.95	4.72	1.51	3.37
TCTGCTAGGTCAGATGGTCAGCTAACGAGCTGCC	1.36	0.977	-0.468	0.356	-0.258	1.86	1.57	2.53	1.8	2.34
TCTTGTAGGTCAACAGGAGGTTAAGAAAGATCGA	5.53	4.75	1.77	3.93	1.27	5.74	7.68	6.79	5.3	6.38
TATACAGGGTCAAAGCCCAGAGTACGAATGTCGA	7.38	5.88	2.47	4.7	2.15	5.93	6.29	5.96	2.69	4.51
GCATATAGGTAATACAAGGTTAAAGTCCGATTGT	0.589	5.43	4.13	2.63	-0.0858	2.39	1.69	1.5	0.655	0.992
CCTCGGAGGACAACAGGAGCTCAGAGCTGCCAGA	-0.156	-0.474	-0.523	-0.921	-0.933	-0.767	-0.107	-1	-0.714	-0.999
ATATGTAGGTTAAGGGTCATTCGGGTTGGTTCGC	5.36	4.83	3.47	4.62	1.81	6.53	12.2	10.3	11.7	12.2
CATACAGGGTCAGCTCGGCCAGAGTAGGGACGGC	4.13	2.91	-0.117	2.06	0.463	3.97	2.99	2.64	0.565	1.72
CGAACGAGGGCATGAGTTGATATCAAATGCCGAT	0.475	0.326	-0.371	0.156	-0.654	1.59	1.58	1.42	0.347	0.786
AATACAGGGTCAGTAGGCCAGAGTAGGTACGAAT	3.97	3.63	0.625	2.61	0.737	4.47	5.91	5.01	1.93	3.86
GCTTGTAGATCAAGGTAAAGAAAGACTAAGCTAA	-0.136	-0.278	-0.768	-0.413	-0.986	-0.222	0.0186	0.28	-0.318	-0.167
TCATATAGGTAACTGCTAGGTGAAAGTCCGATCT	1.07	1.19	0.0877	0.852	-0.244	1.75	1.11	2.52	3.76	3.29

Sequence	PBM binding z-score [1]	PBM binding z-score [2]	PBM binding z-score [3]	PBM binding z-score [4]	PBM binding z-score [5]	PBM binding z-score [6]	PBM binding z-score [7]	PBM binding z-score [8]	PBM binding z-score [9]	PBM binding z-score [10]
AGAATGAGGTTACCAAAGATCCGGGAAACGCTTG	1.58	2.04	-0.0971	1.33	-0.177	3.23	2.5	2.84	0.971	2.13
CCTAGTTGGTCAAGGTTACACACGCTATAGGTAC	1.22	1.09	0.67	1.4	0.618	1.79	1.82	2.2	0.763	1.81
TGAATGAGGTTACAAGATCAGGGAACGTTGCAAA	1.8	1.28	-0.302	1.34	-0.31	3.09	2.14	2.54	1.05	1.65
CCTACTGGGCCATGAGGTCATTGATATCAACGTT	3.57	2.77	1.87	3.24	-0.168	4.19	4.59	4.66	2.55	4.53
TTACCAAGGTGAAGTTCGTTGATCCCTCTGTAGA	1.07	1.09	-0.342	0.617	-0.644	1.98	1.16	2.35	0.877	2.05
CAAACTATGTCACCGGAAGGTCAAAGTCCGCATG	3.73	3.78	4.13	3.89	1.52	4.37	3.69	4.08	1.4	2.98
ATCTCTAGGTACCAAGTTCAGTGAAAGAGAGGAC	0.701	0.609	0.346	0.651	0.845	0.892	0.678	1.23	0.604	1.03
TCTTGTAGATCAAGTAGGTTAAGAAAGCCTGAGT	0.567	0.521	0.138	0.441	-0.306	1.17	-0.25	1.46	2.57	2.04
GCTCGGAGGCCAAGGTCAGAGCTTTGTCCGTAGA	1.41	1.03	-0.427	0.907	-1.5	1.85	0.0755	1.47	-0.393	0.573
ATCTCTAGGTAACCAAGTTCACTGAATGCCGAAC	0.969	1.87	2	1.58	1.09	2.25	1.1	1.54	0.634	1.2
CCTGCTAGGTCATGCTCAGCTAATCTACAGTATG	3.21	2.16	-0.266	1.38	-0.112	2.99	1.9	2.36	0.444	1.35
TCTTGCAGATCAACAGGAGGTTAAGAAAGATCGA	-0.0407	0.769	0.0202	0.679	-0.645	1.11	-0.141	0.718	1.89	1.63
GATGCAGGGTCAGCTAGAGGCCAGAGTATGGAAA	4.25	2.59	-0.565	2.29	-0.68	4.37	2.67	2.66	0.448	1.74
GGAACGCGGGCAAGTTGATAGCAGAGTTTGATGG	-0.639	-0.548	-0.597	-1.24	-0.732	-0.903	0.256	-0.889	-0.573	-0.957
TCCTATAGGTAAAAGGTGAAAGTCGGTGTGGTAA	2.04	1.54	-0.461	1.82	-0.544	4.65	7.68	7.41	7.38	8.23
TCATATAGGTAAAGGTGAAAGTTGAACGATATGA	1.54	1.75	0.158	1.89	-0.399	4.3	5.92	5.66	5.22	5.99
TAGCCTAGGTCATGTGGGCCAGTATAGTGTCGGC	4.35	2.97	0.553	1.85	0.185	3.53	2.11	2.75	0.388	1.46
ATATGTAGGTTAGTTGGGGTCATTCAGACTAGGC	5	6.61	5.82	5.76	1.94	5.47	5.44	5.32	2.72	4.54
ACTAGTTGGTCAGCAGAGGTCACACACAATTCGG	4.13	4.71	4.06	4.34	1.39	4.7	3.33	3.79	1.16	3.11
